Sampled rows, rich in hits. Any-hit rate of the full collection: about 12%.
SARS PLpro yeast: qHTS of Yeast-based Assay for SARS-CoV PLP; S. cerevisiae expressing SARS-CoV PLpro, growth rescue; AID 485353, 2010; Potency, µM (doses to about 32.9 µM), for the others: at the highest dose activity, positive = growth rescue, hits mostly activators; 0.19% of 330,000 active; calls by dose curve; also: 0% is about no effect; nearly all actives have a fitted effect of over 55% in size
Sm TGR block: qHTS Assay for the Inhibitors of Schistosoma Mansoni Peroxiredoxins; Potency, µM (top dose mostly 114 µM), without a hit: at the highest dose activity change, negative = inhibition, hits mostly inhibitors; 3% of 360,000 active; Schistosoma mansoni thioredoxin glutathione reductase (TGR), Q962Y6; AID 485364, 2010; purified TGR, DTNB reduction, TNB absorbance 405 nm; also: % is scaled to controls: 0 for no effect and ±100 for the full control effect; nearly all actives have a fitted effect of over 60% in size
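TGR 20 nM + NADPH 100 uM (dispensed conc.), cpd preinc 15 min RT; start with NADPH (500 uM addition) then DTNB (15 mM addition). Kinetic TNB absorbance, 405 nm filter. Four-parameter Hill fit across titration.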
Pf growth 96h: Primary qHTS for delayed death inhibitors of the malarial parasite plastid, 96 hour incubation; AID 504834, 2011; P. falciparum luciferase reporter growth, 96 h; 6.9% of 320,000 active; Potency, µM (top dose mostly 28.7 µM), inactives show at the top dose activity change, negative = inhibition, hits mostly inhibitors; also: % is scaled to controls: 0 for no effect and ±100 for the full control effect
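Delayed-death screen, second-generation endpoint: infected erythrocytes, 2% hematocrit, 0.05% parasitemia final; 96 hours at 37 C, 5% CO2; luciferase detection reagent; luminescence decrease equals reduced growth.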
Pf growth 48h: Primary qHTS for delayed death inhibitors of the malarial parasite plastid, 48 hour incubation | P. falciparum luciferase growth in erythrocytes, 48 h | Potency, µM (doses to about 28.7 µM), for the others: at the top dose activity change, negative = inhibition, usual class: inhibitors | 5.9% of 310,000 active | AID 504832, 2011; also: % is scaled to controls: 0 for no effect and ±100 for the full control effect
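Cell-based growth assay: transgenic P. falciparum expressing firefly luciferase, cultured in red cells within RPMI 1640 containing 0.5% w/v Albumax, 24 mM bicarbonate and gentamycin. A drop in luciferase activity indicates inhibition.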
* hit, by the source's call; ? = inconclusive; · = not tested or not shown; [ ] = another dose, or the depositor's remark. Unless noted, calls follow the shape of the dose curve; as a rule, active = well fitted curve in the direction sought with a large enough effect; inconclusive = small, poorly fitted or top-dose-only effect, or another doubt; inactive = no such curve, though single readings can be large; an effect the other way counts as inactive or inconclusive. Potency is read from the fitted curve at half-maximal effect.

SMILES	SARS PLpro yeast	Sm TGR block	Pf growth 96h	Pf growth 48h
CC(C)c1ccc(NC(=S)N2CCN(S(=O)(=O)c3ccccc3)CC2)cc1	11%	-2%	?	?
CCn1c(SCC(=O)NC2CC2)nnc1-c1ccc(OC)cc1	?	1%	-39%	12%
CSC(SC)=C(C#N)C(=O)c1ccccc1	0%	11µM*	30%	-1%
O=S(=O)(NCC(c1ccco1)N1CCc2ccccc2C1)c1ccc(F)cc1 (stereo unspecified)	-2%	2%	63%	7%
O=C(NNc1ccccn1)C(c1ccccc1)c1ccccc1	0%	-3%	?	13%
CC(C)(C)NC(=O)Cn1ccc(=N)c2ccccc21	-1%	1%	-98%	?
CCCS(=O)(=O)c1nc(S(=O)(=O)c2ccc(C)cc2)c(NCc2ccco2)s1	5%	18µM*	?	12µM*
COc1ccc(C(=O)C(C)OC(=O)CNC(=O)c2ccco2)cc1 (stereo unspecified)	-2%	·	·	·
CCOc1cc(S(=O)(=O)NCCc2c(C)[nH]c3ccc(C)cc23)ccc1F	·	7%	·	·
CCOc1cc(-c2nc3ccccn3c2NCC2CCCO2)ccc1O (stereo unspecified)	1%	-9%	12µM*	-9%
CCOc1ccc(N2C(=O)CC(NCCc3ccc(S(N)(=O)=O)cc3)C2=O)cc1 (stereo unspecified)	-6%	-10%	-15%	0%
CCC(O)(CC)C(=O)NN(C(=O)CCl)c1ccccc1	17%	22µM*	5.2µM*	?
Cn1c(N)c(C(=O)COC(=O)/C=C/c2ccccc2)c(=O)n(C)c1=O	-13%	·	·	·
COC(=O)c1cn(NC(=O)c2ccc(OC)c([N+](=O)[O-])c2)c(=O)c2ccccc12	0%	11%	?	1%
CCN(CC)CC(O)COc1ccccc1C(=O)CCc1ccccc1 (stereo unspecified)	5%	37%	·	1.5µM*
O=C(NC(=S)Nc1ccc(N2CCOCC2)cc1)c1ccc(Cl)cc1	-27%	-1%	22%	16%
CS/C(=C\[N+](=O)[O-])Nc1ccc(OC(F)(F)F)cc1	-7%	0.28µM*	2%	-11%
CCOc1ccc(-n2c(SCc3ccc(C(=O)OC)o3)nc3c(c2=O)SCC3)cc1	?	-6%	·	?
COCCNC(=O)c1ccc2c(=O)n(CCc3ccccc3)c(SCC(=O)CC(=O)OC)nc2c1	·	4%	·	·
COc1ccccc1CCC(=O)Nc1ccc(OC)c(S(=O)(=O)N2CCCCC2)c1	-4%	10%	?	?
COc1cccc(C(c2ccccc2)N2C3CCC2CN(S(=O)(=O)c2ccc(F)cc2)CC3)c1 (stereo unspecified)	-6%	7%	0%	2.1µM*
Cc1ccc(C(=O)CCC(=O)N2CCC(C(N)=O)CC2)s1	6%	7%	-11%	-16%
CCOc1ccc(CCNCc2c(C(=O)O)n(Cc3ccc(C)cc3)c3cc(OC)ccc23)cc1	·	-6%	·	·
CS(=O)(=O)c1nc(-c2ccccc2)cc(C(F)(F)F)n1	-95%	10µM*	11%	-17%
NC(=O)CCCn1c(C(=O)c2cc(Cl)c(N)c(Cl)c2)c2ccc(C(F)(F)F)cc2[n+]1[O-]	6%	?	4.7µM*	5.9µM*
SMILES	SARS PLpro yeast	Sm TGR block	Pf growth 96h	Pf growth 48h
O=c1c(C(c2ccc(Cl)cc2)c2c(O)nc3n(c2=O)CCCS3)c(O)nc2n1CCCS2	0%	1.8µM*	?	6%
COCCNC(=O)C1CCC(CNS(=O)(=O)c2ccc3c(c2)CC(C)N3C(C)=O)CC1 (stereo unspecified)	·	-11%	·	·
COc1ccccc1-c1nn2c(-c3ccccc3Cl)nnc2s1	-4%	-7%	·	?
CCOc1ccc(C2C=C(c3ccc(C)cc3)Nc3ncnn32)cc1 (stereo unspecified)	-11%	?	136%	10µM*
NC(=O)c1ccsc1NC(=O)CCS(=O)(=O)c1ccc(Cl)cc1	1%	3.2µM*	?	-18%
Cn1c(=O)[nH]c(=O)c2c1nc1n(CCO)c(-c3ccccc3)cn21	·	-5%	·	·
CCCn1c(N)c(C(=O)CSc2nnc3ccccn23)c(=O)n(C)c1=O	-3%	-10%	?	-16%
COc1ccc2[nH]c3c(c2c1)CCNC3	7%	?	42%	5%
O=C(NCCc1ccccc1)c1ccc2c(c1)nc1n2CCOC1	·	-3%	·	·
CCCCc1nnc2c(N(C)S(=O)(=O)c3ccc(C)cc3)nc3ccccc3n12	0%	1%	12µM*	?
COC(=O)CCC(=O)OC1(C)C(=O)C=C2C=C(C3CC3)N(Cc3ccc4c(c3)OCO4)C=C2C1=O (stereo unspecified)	1%	-22%	13µM*	?
Cc1ccc(C2CC(c3ccccc3OC(F)F)Nc3ncnn32)cc1 (stereo unspecified)	0%	-6%	·	12µM*
CC(=O)c1sc(NC(=O)CSCc2c(C)noc2C)nc1-c1ccccc1	-2%	7%	?	10µM*
O=C(/C=C/c1ccco1)N1CCCC(c2ccccc2)C1 (stereo unspecified)	-2%	·	32%	12%
COc1cc(C(c2nnnn2C(C)(C)C)N2CCN(c3nc4ccccc4s3)CC2)ccc1O (stereo unspecified)	0%	0.35µM*	2%	-13%
CC(C)CC(=O)/C=C/n1c(=S)oc2ccccc21	-4%	6.3µM*	?	?
Cc1ccc(C(=O)NC(=S)Nc2ccc(N3CCN(C(=O)c4ccco4)CC3)cc2)cc1	-7%	-27%	5.2µM*	?
CC1CC(c2ccccc2)NS(=O)(=O)O1 (stereo unspecified)	3%	1%	59%	40%
COc1cc(/C=C2/SC(=S)NC2=O)ccc1OS(=O)(=O)c1ccc(C)cc1	-62%	-4%	12µM*	-26%
CCCN1CCC(NC(=O)Nc2ccc([N+](=O)[O-])cc2)CC1	0%	2%	20%	-21%
CCC1(CC)Cc2ccccc2C(=O)N1	-2%	8%	22%	5%
O=C(NCCCN1CCOCC1)c1cc(C(=O)C2CCCCC2)c[nH]1	2%	-2%	0%	10µM*
O=C(CCS(=O)(=O)c1ccccc1)N1CCCc2ccccc21	-4%	40µM*	39%	36%
CCOc1ccc(CC(=O)NC2CC(C)(C)N(C)C(C)(C)C2)cc1OCC	3%	0%	-13%	-16%
C=CCn1c(-c2ccc(OC)cc2)csc1=Nc1c(C)n(C)n(-c2ccccc2)c1=O	1%	0%	15µM*	·
O=C(Nc1ccccc1)C1C2CCC3C(CCC21)C3(Cl)Cl (stereo unspecified)	-11%	-11%	21%	?
COc1ccc(OC)c(S(=O)(=O)NCC(c2cccs2)N2CCc3ccccc3C2)c1 (stereo unspecified)	-14%	10%	?	15µM*
COC(=O)N1C(=O)[C@](c2ccc(OC)cc2)(C(C)C)N1C(=O)OC	-4%	45µM*	2%	11%
